# Many of the other results were omitted from the sample, so hits are more common in it than they were.
# Cruzain Triton = cruzain (T. cruzi) inhibition with detergent; actives 0.43% (n = 200,000); purified cruzain, Z-FR-AMC fluorescence, 0.01% Triton; P25779; Potency, µM, usual class: inhibitors; further: nearly all actives have a fitted effect of over 40% in size
# Target sequence (P25779 123-467 limits assumed): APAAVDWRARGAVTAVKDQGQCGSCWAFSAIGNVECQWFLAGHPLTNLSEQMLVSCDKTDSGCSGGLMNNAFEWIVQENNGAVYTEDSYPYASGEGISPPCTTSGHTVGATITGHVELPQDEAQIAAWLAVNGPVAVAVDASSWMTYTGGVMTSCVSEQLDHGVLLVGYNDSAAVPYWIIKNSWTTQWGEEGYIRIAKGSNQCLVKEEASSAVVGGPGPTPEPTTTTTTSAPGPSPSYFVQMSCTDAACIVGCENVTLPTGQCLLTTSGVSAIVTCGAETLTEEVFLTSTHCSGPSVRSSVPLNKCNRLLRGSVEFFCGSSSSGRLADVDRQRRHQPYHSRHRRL
#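 Z-FR-AMC hydrolysis (2 uM substrate) by cruzain (1.5 nM) monitored kinetically at ex 360/em 450 nm after 15 min room-temperature compound exposure; 0.01% Triton X-100, pH 5.5, 5 mM DTT.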
# Cruzain noTriton = cruzain (T. cruzi) inhibition without detergent; actives 2.3% (n = 200,000); purified cruzain, Z-FR-AMC fluorescence, no detergent; P25779; Potency, µM, hits mostly inhibitors; further: nearly all actives have a fitted effect of over 40% in size
#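 Detergent-free condition (0.00005% Triton X-100) in acetate buffer pH 5.5 with DTT. 1.5 nM enzyme and compound were pre-mixed 15 min, then 2 uM Z-FR-AMC substrate added; reaction progress from fluorescence change between first and third reads (60 s).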
# FBPA Giardia inh = inhibitors of Giardia lamblia fructose-1,6-bisphosphate aldolase | actives 0.71% (n = 290,000) | purified Giardia FBPA | Potency, µM (highest dose often 59.6 µM), most hits filed as inhibitors; further: nearly all actives have a fitted effect of over 55% in size
#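 Giardia FBPA (40 nM reagent) was preincubated 10 min at RT with compound (up to 57.5 uM final), then substrate plus GAPDH/TPI/NAD/arsenate coupling system with diaphorase/resazurin was added; resorufin fluorescence (525/598 nm) was read after 20 min.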
# Hits are given with their value; – = inactive; ? = inconclusive; · = no result given; [ ] = remark or other dose. The call rests on the fitted dose curve; in most records, active means well fitted curve in the direction sought with a large enough effect; inconclusive means small, poorly fitted or top-dose-only effect, or another doubt; inactive means no such curve, though single readings can be large; an effect the other way counts as inactive or inconclusive.
SMILES,Cruzain Triton,Cruzain noTriton,FBPA Giardia inh
CC(C)c1ccc(S(=O)(=O)/N=C2/C=CC(=O)c3ccccc32)cc1,·,·,14µM
CCC1CCCCN1CCCNC(=O)c1[nH]c2ccccc2c1Sc1ccc(Cl)cc1 (stereo not given),–,–,·
COc1ccccc1NC(=O)CN1C(=O)C2(SCC(=O)N2c2ccc(C)c(C)c2)c2ccccc21 (stereo not given),–,–,·
COc1cc(OC)cc(-c2nnc3n2N=C(c2c(OC)cccc2OC)CS3)c1,·,·,–
O=C(Nc1ccc(O)c(-c2nc3ccccc3o2)c1)C1(c2ccccc2)CCCC1,–,25µM,–
Cc1ccc(NC(=O)CCc2nnc3n(CC(C)C)c(=O)c4ccccc4n23)cc1C,–,–,·
COC(=O)CN(C#N)c1nc(NC(C)C)nc(OC)n1,22.4µM,20µM,–
CC(C)(C)NC(=O)Cc1ccc(S(=O)(=O)N2CCCC2)s1,–,–,?
Nc1nc(SCc2ccc(Cl)cc2Cl)nc2nc3c(cc12)CCCC3,14µM,13µM,–
COc1ccc2c(c1)c1nnc(SCC(=O)N3CCCCC3C)nc1n2C (stereo not given),14µM,–,–
N#CCCCS(=O)(=O)c1nc2ccccc2s1,–,–,–
Cc1cccc(N2CCN(C(=O)c3ccc4nc(-c5ccco5)c(-c5ccco5)nc4c3)CC2C)c1 (stereo not given),–,–,–
COc1ccc(-c2nn(-c3ccccc3)cc2C(=O)n2nnc3ccccc32)cc1,–,15.8µM,–
COc1cc2c(C(=O)N3CCN(c4ccc(F)cc4)CC3)cn(CC(C)C)c(=O)c2cc1OC,–,?,·
NCCCC[C@H](NC(=O)[C@@H]1CCCN1C(=O)[C@H](CO)NC(=O)[C@H](CC(=O)O)NC(=O)CNC(=O)[C@H](CCCN=C(N)N)NC(=O)CN)C(=O)O,·,·,–
CCSc1ncc(Cl)c(C(=O)N(Cc2ccccc2)c2ccc(OC)cc2)n1,–,–,·
C=CCNc1nc(Cl)nc(NC2CCCCC2)n1,·,·,–
CCOc1ccc2c(c1)nc(SCC(=O)c1ccc(Br)s1)n2C,–,25.1µM,–
CCCCC(C)/C=C(C)/C=C(\C)C(=O)NC1=CC(O)(/C=C/C=C/C=C/C(=O)NC2=C(O)CCC2=O)C2OC2C1=O (stereo not given),·,·,–
CCc1ccc2[nH]c(=O)c(CN(Cc3ccccc3)Cc3nnnn3Cc3ccco3)cc2c1,–,–,–
C=CCSc1nnc(NC(=O)COc2ccc3ccccc3c2)s1,–,13µM,·
Cc1ccc(NC(=O)Cn2nc(-c3ccccc3)nc(Cc3ccccc3)c2=O)cc1,–,–,·
CCN1CCN(c2oc(/C=C/c3cc(OC)c(OC)c(OC)c3)nc2C#N)CC1,–,–,·
O=C1Oc2ccccc2C(=O)/C1=C\N1C(=O)N/C(=C\c2ccccc2O)C1=O,–,–,·
Cc1cccc(-n2cc(-c3ccccc3)c3c(NC(C)C)ncnc32)c1,–,–,·
SMILES,Cruzain Triton,Cruzain noTriton,FBPA Giardia inh
O=C(COC(=O)[C@H](Cc1c[nH]c2ccccc12)NC(=O)c1ccc(Cl)cc1)Nc1ccc2c(c1)OCO2,3.5µM,20µM,–
COc1ccc(NC(=O)C(C)n2c(C)c3cnn(-c4ccccc4)c(=O)c3c2C)cc1Cl (stereo not given),–,–,·
COc1ccc2c(C)c(CCC(=O)NCCc3ccccc3OC)c(=O)oc2c1,–,–,·
COc1cc([N+](=O)[O-])ccc1NC(=O)N1CCC2(CC1)Nc1ccccc1-n1cccc12,–,25.1µM,·
COC(=O)/C=C/c1cccc(N(Cc2ccc(-c3ccc(N(C)C)cc3)cc2)C(=O)C2CCCCC2)c1,·,·,–
COc1ccc(C=O)cc1,–,–,·
C=CC(=O)OCCCC,–,–,·
CC(C)CNc1nc2ncnc(N)c2[nH]1,–,–,·
COc1ccc2c(c1)C(=O)[C@@H](OC(=O)NCc1ccco1)[C@H](c1ccc(OC)c(Br)c1)O2,–,–,–
COc1ccc(-c2nn(-c3ccccc3)cc2/C=N/NS(=O)(=O)c2ccccc2)cc1,–,?,–
COc1ccc(/C=N/NC(=O)COc2ccccc2-c2ccccc2)cc1,–,–,–
CCc1ccc(NC(=O)C2CCN(S(=O)(=O)c3ccc4[nH]c(=O)ccc4c3)CC2)cc1,·,·,–
Cc1ccc(OCC(=O)Nc2ccc3nc(SCC(=O)Nc4ccc(C)cc4C)sc3c2)cc1,–,–,·
COc1ccccc1C(=O)Nc1ccc(C(=O)OCc2cc(=O)n3nc(C)sc3n2)cc1,–,–,·
CCOC(=O)c1c(/N=C/c2c(O)n(-c3ccccc3F)c(=S)[nH]c2=O)sc2c1CCCC2,–,16µM,18µM
COc1ccc(CNC(=O)CSCc2ccc(C)cc2)c(OC)c1,–,–,·
Cc1cccc(Nc2nnc(SCC(=O)Nc3cccnc3Cl)s2)c1,25µM,16µM,–
CC(C)(C)c1ccc(C(=O)NC(Cc2c[nH]c3ccccc23)C(=O)OCC(=O)c2ccc(Cl)cc2)cc1 (stereo not given),–,25µM,·
O=C1c2ccccc2C(=O)N1SC1CCCCC1,14µM,6.3µM,–
Cc1ccc(S(=O)(=O)O[C@@H]2[C@H]([C@@H]3COC(C)(C)O3)O[C@H]3OC(C)(C)O[C@@H]32)cc1,–,–,·
COC(=O)c1cc2sc(Cl)cc2n1CC(=O)Nc1cccc(SC)c1,–,25µM,–
Cc1cc(-c2csc(NC(=O)c3ccc(C#N)cc3)n2)c(C)n1Cc1ccco1,–,7.9µM,–
O=c1c(-c2ccc(F)cc2)nc2cnc(N3CCNCC3)nc2n1Cc1ccc(F)cc1,–,–,–
CC(=O)OC(C(=O)c1ccccc1)c1ccccc1 (stereo not given),–,–,·
O=C(NCc1ccc2[nH]c3c(c2c1)CCCC3)c1ccc(S(=O)(=O)N2CCCCC2)cc1,–,?,–
SMILES,Cruzain Triton,Cruzain noTriton,FBPA Giardia inh
NS(=O)(=O)c1ccc(N=Nc2c[nH]c(=O)c(O)c2)cc1,–,–,7.1µM
C=C(C)C(=O)OCC(C)O (stereo not given),–,–,·
O=[N+]([O-])c1ccc([C@@H](Nc2ccccc2)c2ccc3cccnc3c2O)cc1,–,–,·
Cc1cc(C)cc(N=Cc2[nH]c3ccc(Br)c(Cl)c3c2O)c1,–,4µM,?
CCCCCCN(C(=O)CCCCCN1C(=O)NC(c2ccc(-c3ccccc3)cc2)C(C(=O)OCc2ccccc2)=C1C)C(C(=O)NCCCC)c1ccc(-c2ccccc2)cc1 (stereo not given),–,?,–
C[C@H]1Cc2c(COc3ccccc3)nc3c(c2CO1)CN(C(=O)C1CC1)CC3,·,·,–[12.9 µM]
CCc1cccc(NC(=O)Cn2c(C(=O)OC)cc3sc(Cl)cc32)c1,–,–,·
C[C@@]1(C(NC(=O)c2ccccc2)c2ccc(-c3ccccc3)cc2)C[C@H]1C1CCCCC1 (stereo not given in full),–,10µM,–
